Measured values from PubChem BioAssay (NCI).
Compounds without any hit were thinned out: in the full panel of roughly 83,000, 20% have a hit.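 Single-concentration screen, 48 h exposure, 96-well plates. Endpoint: percent growth. Below 10 = active.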 A number with no mark means an inactive call. Active and inactive are the calls of the source.

How the values were obtained:
Assay in all cases: NCI-60 one-dose screen, 48 h (100 = growth as untreated, 0 = no growth, -100 = all killed)
Details in all cases: 10 µM unless noted
NCI-H23 lung = test system: NCI-H23 lung
NCI-H226 lung = test system: NCI-H226 lung
NCI-H322M lung = test system: NCI-H322M lung
HOP-62 NSCLC = test system: HOP-62 NSCLC
NCI-H460 lung = test system: NCI-H460 lung
HOP-92 NSCLC = test system: HOP-92 NSCLC
NCI-H522 lung = test system: NCI-H522 lung
A549/ATCC NSCLC = test system: A549/ATCC NSCLC
786-0 renal = test system: 786-0 renal
COLO 205 colon = test system: COLO 205 colon

Row | SMILES | growth (NCI-H23 lung) | growth (NCI-H226 lung) | growth (NCI-H322M lung) | growth (HOP-62 NSCLC) | growth (NCI-H460 lung) | growth (HOP-92 NSCLC) | growth (NCI-H522 lung) | growth (A549/ATCC NSCLC) | growth (786-0 renal) | growth (COLO 205 colon)
1 | COc1ccc2oc(=O)c(-c3csc(N/N=C(\C)c4cc(OC)c(OC)c(OC)c4)n3)cc2c1 | 84% | 89.7% | 96.8% | 109% | 79.1% | 96.8% | 85.8% | 101% | 90.5% | 99.8%
2 | COc1ccc(-c2nnc3c(/C=C/c4ccc(Br)cc4)nc4ccccc4n23)cc1 | 29.9% | 96.7% | 96.5% | 104% | 67.6% | 35.6% | -79.9% (active) | 75.8% | -41.8% (active) | -53% (active)
3 | C[C@@H]1CN(c2ccc3ncc(C#Cc4cncc(C(=O)Nc5ccc(CN6CCN(C)CC6)c(C(F)(F)F)c5)c4)n3n2)C[C@@H](C)O1 | -87.5% (active) | -86.3% (active) | -78.9% (active) | -59.8% (active) | -80% (active) | -87.7% (active) | -73.3% (active) | -59% (active) | -95.9% (active) | -77.7% (active)
4 | COc1cccc(NC(=O)c2ccc(NC(=O)CCl)s2)c1 | 11.9% | 61.5% | 101% | 64.2% | 12.1% | 85.9% | -79.7% (active) | 39.7% | -86.8% (active) | 40.2%
5 | Cn1cc(-c2cc3nc(-c4cn(C)c5ncc(Br)cc45)cc(N)n3n2)c2cc(F)ccc21 | 15.2% | 10.9% | 35.3% | 15% | 20.9% | -18.3% (active) | 2.15% (active) | 0.571% (active) | -5.13% (active) | 51.6%
6 | C=CCn1c(O)c(N=Nc2nc(-c3cc4ccccc4oc3=O)cs2)c2ccccc21 | 35.4% | 74.2% | 101% | 80.8% | 18.3% | 85% | 58.3% | 24.7% | 47.3% | 18.1%
7 | Clc1ccc(-c2nc3ccc(-c4nnc(SCc5ccccc5)o4)cc3[nH]2)cc1 | 18.3% | 40.3% | 27.6% | 9.18% (active) | 41.4% | 48% | 10.3% | 34.9% | 24.6% | 55.3%
8 | O=C(N/N=C/c1ccc(Br)o1)c1[nH]c2ccc(Br)cc2c1-c1ccccc1 | -37% (active) | -42.6% (active) | 15% | -28.6% (active) | -63% (active) | -4.09% (active) | -61.5% (active) | -4.05% (active) | -52.7% (active) | -13.5% (active)
9 | O=C1N/C(=N\c2nccs2)S/C1=C\c1ccc([N+](=O)[O-])cc1 | 32.7% | 6.47% (active) | 23.2% | 37.4% | 8.33% (active) | 16.7% | -1.75% (active) | 9.8% (active) | 19.7% | 23.2%
10 | N#C/C(=C/c1ccc(Cl)cc1)c1nnc(NC(=O)c2ccc(-n3c(=O)[nH]c4ccccc4c3=O)cc2)s1 | 28.6% | 2.1% (active) | 59.5% | 26.6% | 10.1% | 39.3% | 46.4% | 69.8% | 48.1% | 68.1%
11 | CCOC(=O)/C(F)=C/C1CC1C(c1ccccc1)c1ccccc1 (stereo not given) | 73.8% | 91.8% | 80.6% | 125% | 38.7% | 84.1% | 94.8% | 91.7% | 93% | 117%
12 | O=C(Cc1c(-c2cccc([N+](=O)[O-])c2)n(-c2ncnc3c2c(-c2ccccc2)c(-c2ccccc2)n3Cc2ccccc2)[nH]c1=O)c1ccc(Cl)c(Cl)c1 | 16.1% | 39% | 79.1% | 44.9% | 33.9% | -2.08% (active) | 7.22% (active) | 45% | 63.4% | 60.2%
13 | COc1ccc(-n2c(NC(=O)N3CCN(C)CC3)c(C#N)c3ccccc32)cc1 | 33.8% | 11.4% | 90.2% | 30.5% | 30.7% | 44% | 61.1% | 45.3% | 44.2% | 65.5%
14 | CCCCCCCCc1cccc(CC(=O)Nc2ccc(C)cc2C(=O)O)c1 | 59.3% [25 µM] | 65.3% [25 µM] | 62.7% [25 µM] | 54.8% [25 µM] | 20.4% [25 µM] | 83.8% [25 µM] | 38.7% [25 µM] | 31.4% [25 µM] | 34.1% [25 µM] | 59.1% [25 µM]
15 | Cc1nc2sccn2c1-c1nnc(SCc2ccccc2)o1 | 86.1% | 75.5% | 90.4% | 99.9% | 99.6% | 71.9% | 78.2% | 91.2% | 76.1% | 112%
16 | CC(Nc1ncnc2ccc(-c3ccc4oc(N)nc4c3)cc12)c1ccccc1 (stereo not given) | 16.4% | -10.2% (active) | -24.9% (active) | -53.1% (active) | 3.34% (active) | -45.9% (active) | 18.4% | 13.3% | -48.2% (active) | 14%
17 | CC(C)C[C@H](NC(=O)CNC(=O)C[C@H]1O[C@@H]2OC3(C)CC[C@H]4[C@H](C)CC[C@@H]([C@H]1C)[C@@]24O3)B(O)O | -37.1% (active) | -36.2% (active) | 54.4% | -3.39% (active) | 9.47% (active) | -18.8% (active) | -74.3% (active) | 27.9% | 16% | 29.5%
18 | O=C(c1ccc(O)cc1)C1[C@H](c2ccccc2Br)[C@@H](c2ccccc2)NC12C(=O)Nc1ccccc12 (stereo not given in full) | 34.3% | 53.3% | 61.6% | 59.8% | 33.1% | 38.8% | -21.1% (active) | 22.9% | 28.8% | 28%
19 | COc1cc(C2CC(c3ccc(S(=O)(=O)NCCNc4nc(N(C)C)nc(N5CCOCC5)n4)cc3)=Nc3c(N)nc(N)nc3N2)cc(OC)c1OC (stereo not given) | 97.4% | 85.1% | 79.8% | 90.8% | 104% | 92.7% | 90.1% | 98.3% | 94.3% | 116%
20 | COc1ccc(NC(=O)CSc2nnc(-c3ccc(-c4nc5ccc(Cl)cc5[nH]4)cc3)o2)cc1 | -15.7% (active) | -18.8% (active) | 35% | -25.4% (active) | -17.2% (active) | 4.79% (active) | 6.93% (active) | 1.75% (active) | -64.4% (active) | 69.4%
21 | CC(C)CN1C(=O)/C(=C\C(=O)c2cc3ccccc3oc2=O)c2ccccc21 | 90.5% | 83.5% | 96.7% | 97.9% | 103% | 104% | 31.5% | 109% | 105% | 26.8%
22 | CC(C)(C)c1cc(-c2cc(-c3ccccc3)[nH]c(=O)c2C#N)cc(C(C)(C)C)c1 | 40.4% | 3.42% (active) | 23.6% | -40.2% (active) | 14.9% | -16% (active) | 41.8% | 5.52% (active) | 23% | 91.5%
23 | CN1CCN(C(=O)CCN(C(=O)Oc2cc3c(c4ccccc24)[C@H](CCl)CN3C(=O)c2cc3cc(OCCCN4CCC4)ccc3[nH]2)[C@H]2CCSSC2)CC1 | -73.3% (active) | -17.9% (active) | -48% (active) | -77.4% (active) | 2.93% (active) | -32.1% (active) | -74.4% (active) | -61.5% (active) | -90.8% (active) | -80% (active)
24 | COC(=O)c1c(C(=O)OC)c2c3ccccc3c3ccccc3n2c1C(=O)C(F)(F)F | 89.1% | 80% | 101% | 107% | 105% | 97.2% | 96.4% | 111% | 102% | 108%
25 | CN1CCN(c2ccc3c4c(cccc24)C(=O)N(c2cccc(-c4nn(-c5ccccc5)cc4-c4nc5ccccc5s4)c2)C3=O)CC1 | 97.9% | 95.9% | 111% | 114% | 18.5% | 71.7% | 110% | 97.9% | 46.5% | 91.1%
26 | O=C(NNC(=O)c1ccc(OCc2nc3ccc(Cl)cc3[nH]2)cc1)Nc1ccc(Cl)c(C(F)(F)F)c1 | 35.9% | 64.1% | 43.6% | 68.4% | 38.1% | -1.57% (active) | 49% | 57.1% | 70.1% | 85.6%
